Compounds with a hit are over-represented: about 2.8% of the library has one in this group of screens.
KDM5B inhibitor: blocks human KDM5B histone demethylase activity; 220,000 tested, 2.6% active; Q9UGL1; Potency, µM (doses to about 57.7 µM), hits mostly inhibitors; KDM5B demethylase, FDH-coupled NADH fluorescence (FDH is formaldehyde dehydrogenase); AID 1347165; active means well fitted inhibition curve with a large enough effect; inconclusive means small, poorly fitted or top-dose-only effect; inactive means no such curve, though single readings can be large or run the other way; further: potency means the concentration at half of the fitted maximal effect; 0% is about no effect; nearly all actives have a fitted effect of over 70% in size
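Here, H3K4me3 peptide (12.5 µM in substrate mix) is demethylated by KDM5BΔAP, 200 nM final, after 10 min compound exposure. Formaldehyde product is coupled through FDH (0.25 U/mL in mix) to NADH fluorescence; 30-min ΔRFU feeds dose-response curves.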
IP6K1 inh: IP6K1 kinase inhibition. activity change, % (series mostly up to about 58 µM). IP6K1 kinase, ADP-Glo luminescence, 2 h; stronger effect = lower value. Q92551. 140,000 tested, 0.81% active; in the data active means activity change below about -25%; further: on the % scale 0 is the no-effect control and ±100 the full control effect
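ADP-Glo luminescence measures ADP made by human IP6K1 during a 2 h RT reaction with ATP/IP6 (mix at 1.3 mM/130 uM); top library doses 57.5 and 19.1 uM final.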
Numbers without * were called inactive; i = inactive; ? = inconclusive; . = not tested or not shown.

SMILES	KDM5B inhibitor	IP6K1 inh
O=C1CCN(Cc2ccncc2)CCCC(C(=O)NCCCN2CCCC2=O)CCN1 (stereo not drawn)	?	-13.3
Cc1cn2nc(C(=O)NCc3ccc(F)cc3)cc2c(N(C)Cc2ccccc2)n1	25.1µM*	11.4
Cc1nn(S(=O)(=O)c2ccc(Cl)cc2)c(C)c1S(=O)(=O)N1CCCCCC1	?	-10.0
CC(C)n1cc(CN2CCCC23CCN(c2ccc(C(F)(F)F)cn2)CC3)cn1	?	16.0
CC(C)(C)c1nc(C(=O)NCc2ccc(F)cc2)n2ccccc12	89.1µM*	0.5
CO[C@@H]1COCC[C@H]1NC1CCN(c2ncc3ccc(F)cc3n2)CC1	28.2µM*	5.8
OCCOc1ccc(CNc2nc(-c3ccccc3)nc3ccccc23)cc1	i	.
O=C(c1cc(Br)cn2ccnc12)N1CCC(N2CCNC2=O)CC1	?	-11.4
CCc1noc(-c2cccn3c(CNC(=O)COc4cccc(C)c4)nnc23)n1	?	10.2
COc1ccc(CNC(=O)c2cc(-c3cccc(C(F)(F)F)c3)c3nncn3n2)cc1OC	.	-15.0
Cn1cc2c3c(cccc31)CN(C(=O)CC(C)(C)C)CC2	31.6µM*	-2.6
Cc1cccc(OCC(=O)N2CCC3(CC2)CN(c2ccncn2)CC3CO)c1 (stereo not drawn)	i	6.8
O=C(NCc1ccc(-c2ccc(F)cc2)o1)C1CC(=O)N(Cc2cccnc2)C1 (stereo not drawn)	25.1µM*	0.4
COC(=O)N(C)Cc1cccc(N2CCN(C(C)c3ccccc3)CC2)c1 (stereo not drawn)	.	5.8
CCc1ccc(CNC(=O)C2COc3ccc(OC)cc3C2)cc1 (stereo not drawn)	i	-1.4
CN(C)C(=O)c1cc(-c2ccccc2S(C)(=O)=O)c2cccn2n1	i	-3.8
COc1ccc(Cc2nc3nccc(-c4ccc5c(c4)OCCCO5)n3n2)cc1	?	12.2
COc1cccc(-c2nc(-c3ccc4c(c3)CCC4)cs2)c1OC	i	.
COCCNC(=O)c1cc(-c2ccc(Cl)cc2Cl)c2nncn2n1	.	9.2
CCc1noc(-c2cccn3c(CNC(=O)c4ccc(F)cc4)nnc23)n1	25.1µM*	11.0
COCc1cccc(C(=O)NCc2cccs2)c1	i	.
O=C(c1n[nH]c2c1CCCC2)N1CCc2nc3cc[nH]n3c(=O)c2C1	?	0.0
CCCc1noc(C(C)Sc2n[nH]c(-c3ccccc3F)n2)n1 (stereo not drawn)	i	.
Cc1ccc(Cl)cc1NC(=O)c1cc(=O)[nH]c2ccc(S(=O)(=O)N3CCOCC3)cc12	i	.
COCC(=O)N[C@H]1C[C@H]2C(=O)Nc3ccc(-c4ccsc4)cc3C(=O)N2C1	?	-9.8
SMILES	KDM5B inhibitor	IP6K1 inh
COc1ccc(CCNc2oc(CC(C)C)nc2C#N)cc1OC	i	.
COc1cccc(NC(=O)N2CCc3nc4cc(-c5ccccc5Cl)[nH]n4c(=O)c3C2)c1	25.1µM*	4.4
Cc1cc(C)n(CC(=O)N[C@@H]2CN(Cc3ccccc3)C[C@H]2CN(C)C)c(=O)n1	8.91µM*	-3.0
Cn1c(SCC(=O)NCC2CN(Cc3ccccc3)CCO2)nnc1-c1ccc(C(C)(C)C)cc1 (stereo not drawn)	i	.
CC1(C(=O)N2CCC(c3ccccc3)CC2)CCOCC1	i	-7.6
CNC(=O)c1cc(-c2ccccc2F)cc2c1OCCN2Cc1cccnc1	39.8µM*	-5.8
COc1ccc(-c2cc(N3CCC(NC(=O)c4ccc5cc[nH]c5c4)CC3)n[nH]2)cc1	28.2µM*	24.2
CCc1nc2ccccc2n1CCCCOc1ccc(C)cc1	?	23.5
CCOC(=O)C1CCN(c2nc3ccccc3nc2C(C#N)C(=O)NCCOC)CC1 (stereo not drawn)	i	.
CCc1ccccc1NC(=O)Cn1ccn2nc3c(c2c1=O)CCCC3	35.5µM*	-3.9
CCCn1cnc2c1CN(S(=O)(=O)c1cccc(C(F)(F)F)c1)[C@H](C(=O)OC)C2	31.6µM*	3.4
O=C(NCc1nnc2ccc(-c3ccccc3)nn12)c1ccccc1Cl	28.2µM*	8.2
O=C(NCC1CCCO1)N1CCc2c(nc3cc(-c4ccccc4Cl)[nH]n3c2=O)C1 (stereo not drawn)	20µM*	25.2
CN1Cc2ccc(NCc3ccccc3)nc2C(C)(C(=O)NCc2cccs2)C1 (stereo not drawn)	?	-6.4
COc1ccc(Cl)cc1NC1=C(C(=O)N2CCOCC2)S(=O)(=O)c2ccccc21	i	.
Cc1cc(=O)oc2cc(OCC(=O)NC(C)(C)C)ccc12	i	.
Cn1ncc2c(C(=O)NCCCN3CCCCC3)cc(-c3ccccc3C(F)(F)F)nc21	.	-3.9
Cc1ccccc1CN1CCc2c(n(Cc3ccccc3)n(-c3ccccc3)c2=O)C1	?	5.7
COc1ccccc1-c1ccc(CN2CCC(NC(=O)c3ccccc3)C2)cc1 (stereo not drawn)	.	8.2
CCCN1CCN(C2=NC(Cc3ccccc3)C(=O)N2c2ccccc2OC)CC1 (stereo not drawn)	i	.
COc1ccc(NC(=O)C2(C)CCCc3cnc(N(C)C)nc32)cn1 (stereo not drawn)	35.5µM*	6.4
C1=C(c2nc(-c3cncnc3)cc3c2ccn3Cc2cccnc2)CCOC1	?	-0.4
O=C(NCc1ccccn1)c1ccc(-c2ccc(N3CCCCC3)nc2)cc1	15.8µM*	-6.2
O=C(N[C@H]1CO[C@H]2[C@@H]1OC[C@@H]2Nc1nccc(-c2cccs2)n1)c1ccc(C(F)(F)F)cc1	?	-1.5
CCn1ncc(CN(C)C(=O)CC2C(=O)NCCN2C(C)C)c1C (stereo not drawn)	31.6µM*	-6.8
SMILES	KDM5B inhibitor	IP6K1 inh
Cc1cc(CNC(=O)c2cc(-c3ccc(N4CCOCC4)cc3)cc3c2OCCN3C)no1	?	-20.7
CC(=O)Nc1cccc(-c2nc(-c3c(C)noc3C)cc3cc(CO)oc23)c1	39.8µM*	-12.2
COc1ccc(C(=O)N2CCC(N3C(=O)c4c(c(C)nn4-c4ccccc4)C3C)C2)cc1 (stereo not drawn)	.	2.1
COCc1ncc(C)n1CCNC(=O)c1cc(-c2ccccc2C)n[nH]1	i	1.2
CC(=O)Nc1ccc(CC(=O)Nc2cccc3cccnc23)cc1	i	.
Cn1nc(C2CCCN(C(=O)c3ccoc3)C2)n(C2CCCC2)c1=O (stereo not drawn)	.	4.6
Cn1nc(C(C)(C)C)cc1NC(=O)c1ccc(Cl)c(Cl)c1	i	.
CCn1cc(C(=O)N2CCC3(CC2)CN(Cc2ccccc2)CC3CO)cn1 (stereo not drawn)	?	4.3
COc1ccc(-c2ccc(C(=O)Nc3cccc(F)c3)c(Cl)c2)nn1	.	-2.2
Cc1ccc(NC(=O)c2ncoc2-c2ccco2)cc1	i	.
CC1CCCCC1NC(=O)C1CC=CCC1 (stereo not drawn)	i	.
COc1cc2cc(CN3CCC[C@H]3CO)c(-c3cccc(Cl)c3)nc2cc1OC	25.1µM*	-6.3
Cc1cc(CNC(=O)c2cc(-c3ccccc3)cc3c2OCCN3C)no1	39.8µM*	-23.2
O=C(NC1CCN(c2ccc3nnc(C4CC4)n3n2)C1)c1ccccc1F (stereo not drawn)	.	16.9

Bioassay records from PubChem BioAssay.
